The other results are listed elsewhere or left out. The source made the active and inactive calls.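 How the source made its calls: active means drop in membrane potential signal beyond 5 SD of the control wells in both duplicate plates; inactive means the rest.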
System: TRPC4 (transient receptor potential cation channel C4), mouse
Assay: TRPC4 inhibition by TRPC6 hit compounds, confirmation, selectivity assay for TRPC6 modulator project, cell-based, second screen, HEK293 TRPC4/mu-opioid, membrane potential dye (AID 488928);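 further: TRPC4 counter screen for TRPC6 hits run under conditions tuned for TRPC6 not TRPC4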
Conditions: membrane potential dye fluorescence, at 10 µM, stimulated with maximal-effect DAMGO

CC1=CC(=Cc2sc3ccccc3[n+]2C)C=C(C)O1
outcome: inactive
